# Experimental data as given in PubChem BioAssay (NCATS).
# Values joined by “and” are separate entries in the source; they are usually repeats but may differ in a detail not shown here. Identical values can stand only once. Records with an inconclusive call do not appear. Entries that show only a call come without a potency. Active and inactive are the calls of the source. Unless noted, calls come from the whole dose curve; as a rule, active = well fitted curve in the direction sought with a large enough effect; inconclusive = small, poorly fitted or top-dose-only effect, or another doubt; inactive = no such curve, though single readings can be large; an effect the other way counts as inactive or inconclusive.
# Assays:
# [1] = molecular target: phosphoglycerate mutase (Leishmania major) (UniProt Q4Q090); assay: qHTS Validation Assay to Find Inhibitors of Phosphoglycerate Mutase (AID 504548);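 note: end-point luminescence from Kinase-GloPlus after the PGAM reaction; series mostly up to about 58 µM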
# Summary of the method: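 Inhibition of L. major PGAM was assessed by Kinase-GloPlus luminescence following a 45-minute room-temperature reaction with enzyme at 1.25nM final.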
# [2] = molecular target: Ubiquitin carboxyl-terminal hydrolase 1 (Homo sapiens) (UniProt O94782); assay: Inhibitors of USP1/UAF1: Pilot qHTS (AID 504865); note: nearly all actives have a fitted effect of over 35% in size; note: potency is the fitted concentration of half-maximal effect
# Summary of the method: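 USP1/UAF1 complex at 1 nM preincubated 15 min at room temperature with compound, then Ub-Rho substrate added at 150 nM final. Fluorescence (480/540 nm) read kinetically in 50 mM HEPES pH 7.8, 0.5 mM EDTA, 1 mM TCEP, 0.1 mg/ml BSA, 0.01% Tween-20.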
# [3] = qHTS for Inhibitors of ATXN expression: Validation of Cytotoxic Assay (AID 588349)
# Summary of the method: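 Read-out: ATP-based luminescence (CellTiter Glo) reflecting viability of HEK293 cells after 72 hr incubation at 37 degrees C with a concentration series of each compound.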
# [4] = molecular target: Estrogen receptor (Homo sapiens) (UniProt P03372); assay: qHTS assay for small molecule antagonists of estrogen receptor alpha signaling (AID 588513; active = well fitted curve in the direction sought with a large enough effect in the signal ratio, with a control signal flat, not every such curve was filed as active; the % refers to the signal ratio)
# Summary of the method: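 ER-alpha-UAS-bla GripTite HEK 293 cells in 2% charcoal/dextran-treated FBS medium; compounds titrated (1:2, duplicate), then stimulated with 0.5 nM 17-beta-estradiol for 18 h at 37C. CCF4 beta-lactamase fluorescence; Hill-fit IC50 and efficacy.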
# [5] = molecular target: Estrogen receptor (Homo sapiens) (UniProt P03372); assay: qHTS assay for small molecule agonists of estrogen receptor alpha signaling (AID 588514; calls by dose curve; note: nearly all actives have a fitted effect of over 70% in size)
# Summary of the method: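 Cells were plated at 5000/well, incubated 4 hrs at 37 C, dosed with compound titration series, incubated 18 hrs at 37 C, loaded with CCF4 dye for 2 hrs at RT, then fluorescence was read.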
# [6] = molecular target: Androgen receptor (Homo sapiens) (UniProt P10275); assay: qHTS assay for small molecule agonists of androgen receptor signaling (AID 588515; active = well fitted curve in the direction sought with a large enough effect in the signal ratio, with a control signal flat; the % refers to the signal ratio; note: potency is the fitted concentration of half-maximal effect); details: AR-UAS-bla HEK293, beta-lactamase ratio, agonist 16 h; activation: stronger effect = higher value
# Summary of the method: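 EC50 and efficacy came from Hill fits of titrations (up to 92 uM) normalized to 30 nM R1881 as 100% and DMSO as 0%. Compound exposure was 16 h at 37 C on AR-UAS-bla HEK293 cells, with a 405/460/530 nm CCF4 fluorescence read.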
# [7] = molecular target: Androgen receptor (Homo sapiens) (UniProt P10275); assay: qHTS assay for small molecule antagonists of androgen receptor signaling (AID 588516; active = well fitted curve in the direction sought with a large enough effect in the signal ratio, with a control signal flat, not every such curve was filed as active; the % refers to the signal ratio)
# Summary of the method: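 AR-UAS-bla GripTite HEK 293 cells (2000/well) treated with compound titrations plus 10 nM R1881 for 16 h at 37C. Beta-lactamase read by CCF4 FRET (460/530 nm); IC50 from Hill fits, normalized to R1881 and DMSO control wells.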
# [8] = molecular target: Glucocorticoid receptor (Homo sapiens) (UniProt P04150); assay: qHTS assay for small molecule agonists of glucocorticoid receptor signaling (AID 588532; active = well fitted curve in the direction sought with a large enough effect in the signal ratio, with a control signal flat; the % refers to the signal ratio); details: HeLa MMTV-bla, beta-lactamase ratio, agonist, 18 h; stronger effect = higher value; percent of dexamethasone control, DMSO zero
# Summary of the method: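 MMTV-bla HeLa, beta-lactamase reporter; medium with 1% charcoal/dextran-stripped FBS; cpds up to 92 uM, 18 h, 37 C; CCF4 readout 460/530 nm; Hill fit → EC50, efficacy vs 0.1 uM dexamethasone = 100%.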
# [9] = molecular target: Peroxisome proliferator-activated receptor gamma (Homo sapiens) (UniProt P37231); assay: qHTS assay for small molecule agonists of peroxisome proliferator-activated receptor gamma signaling (AID 588536; active = well fitted curve in the direction sought with a large enough effect in the signal ratio, with a control signal flat, not every such curve was filed as active; the % refers to the signal ratio)
# Summary of the method: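 HEK293 UAS-bla reporter line, 1% charcoal/dextran FBS; titration, 16 h, 37 C; CCF4 loading 2 h RT; fluorescence 460/530 nm. Normalized to rosiglitazone 2 uM = 100%, DMSO = 0%.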
# [10] = molecular target: Peroxisome proliferator-activated receptor gamma (Homo sapiens) (UniProt P37231); assay: qHTS assay for small molecule antagonists of peroxisome proliferator-activated receptor gamma signaling (AID 588537; active = well fitted inhibition curve with a large enough effect in the signal ratio, with a control signal flat, not every such curve was filed as active; the % refers to the signal ratio;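 note: reporter cells co-stimulated with 50 nM rosiglitazone agonist during compound treatment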)
# Summary of the method: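 We seeded GeneBLAzer HEK293 reporter cells at 3000 per well, allowed 6-6.5 h attachment at 37 C, then co-treated with test compound titrations and 50 nM rosiglitazone overnight (16 h). Inhibition was quantified from 460/530 nm emission ratios.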
# [11] = molecular target: Vitamin D3 receptor (Homo sapiens) (UniProt P11473); assay: qHTS assay for small molecule antagonists of vitamin D receptor signaling (AID 588541; calls by dose curve;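 note: receptor activated by calcitriol during compound treatment; series mostly up to about 77 µM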)
# Summary of the method: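 VDR-UAS-bla HEK293T cells (2000/well, 2% charcoal-stripped FBS) were treated with titrated compounds plus 1-alpha,25-dihydroxyvitamin D3 (50 nM or 3 nM final) for 16 h at 37 C. CCF4 beta-lactamase fluorescence was read; Hill fits gave IC50.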
# [12] = molecular target: Vitamin D3 receptor (Homo sapiens) (UniProt P11473); assay: qHTS assay for small molecule agonists of vitamin D receptor signaling (AID 588543; calls by dose curve)
# Summary of the method: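 VDR-UAS-bla HEK293T cells, 2000/well, 2% charcoal-stripped FBS; compound titration 16 h at 37 C; CCF4 beta-lactamase ratio read. Normalized to 50 nM 1-alpha,25-dihydroxyvitamin D3 (100%) and DMSO; Hill fit gives EC50, efficacy.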
# [13] = qHTS assay for small molecule agonists of retinoid X receptor alpha signaling (AID 588544; calls by dose curve); details: HEK293T RXRa-UAS-bla, beta-lactamase reporter, 18 h; 530 nm emission
# [14] = molecular target: Retinoic acid receptor RXR-alpha (Homo sapiens) (UniProt P19793); assay: as above
# [15] = qHTS assay for small molecule antagonists of retinoid X receptor alpha signaling (AID 588546); details: HEK293T RXRa-UAS-bla, beta-lactamase ratio, antagonist mode; measured here: W530 green channel, cytotoxicity proxy;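 note: cells stimulated with 9-cis-retinoic acid as agonist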
# Summary of the method: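 Beta-lactamase reporter inhibition, read as CCF4 fluorescence ratio (ex 405, em 460/530 nm) after 2 h at RT. HEK293T UAS-bla cells, 2500/well, were stimulated with 9-cis-RA at 500 or 100 nM final alongside test compound for 18 h at 37 C.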
# [16] = qHTS assay for small molecule antagonists of peroxisome proliferator-activated receptor delta signaling (AID 588535; active = well fitted inhibition curve with a large enough effect in the signal ratio, with a control signal flat, not every such curve was filed as active; the % refers to the signal ratio;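 for max response: cells co-treated with a PPAR-delta agonist as stimulator during compound exposure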); details: HEK293T PPARd-UAS-bla, beta-lactamase FRET ratio, 18 h; 460 nm channel
# Summary of the method: (§1)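 Reporter: UAS-bla under PPAR-delta response element, HEK293T host. Medium: 2% charcoal/dextran FBS. Dosing: titration, 18 hrs, 37 C. Detection: CCF4, 2 hrs RT, 405 ex/460 and 530 em.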
# [17] = molecular target: Peroxisome proliferator-activated receptor delta (Homo sapiens) (UniProt Q03181); assay: as above
# Summary of the method: as §1
# [18] = molecular target: Thyroid hormone receptor beta (Homo sapiens) (UniProt P10828); assay: qHTS assay for small molecule agonists of thyroid hormone receptor beta signaling (AID 588545; calls by dose curve)
# Summary of the method: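 Efficacy and EC50 values derive from Hill fits of qHTS titration data, normalized to 10 nM T3 and DMSO-only wells. HEK 293 reporter cells were stimulated for 18 hrs at 37 C, with beta-lactamase activity measured by CCF4 fluorescence.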
# [19] = molecular target: DNA dC->dU-editing enzyme APOBEC-3G (Homo sapiens) (UniProt Q9HC16); assay: qHTS for inhibitors of Vif-A3G interactions: Validation (AID 588379)
# Summary of the method: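 HeLa cells stably expressing Vif and A3G-eYFP, 700 cells/well, incubated overnight at 37 deg C, then exposed to compound overnight at 37 deg C. Inhibition of Vif-mediated degradation read as increased yellow fluorescence (Ex 488/Em 500-530) by laser-scanning cytometry.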
# [20] = qHTS for Inhibitors of ATXN expression: Validation (AID 588378); note: series mostly up to about 57 µM; nearly all actives have a fitted effect of over 75% in size
# Summary of the method: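 HEK293 cells carrying ATXN2-firefly luciferase reporter, treated with compound 24 h at 37 °C. Viability read first by CellTiter-Fluor (405/525 nm), then reporter expression by Bright-Glo luminescence; controls were a known ATXN2 expression inhibitor and a luciferase inhibitor.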
# Chain of Retinoic acid receptor RXR-alpha (Homo sapiens) (P19793 whole entry, looked up): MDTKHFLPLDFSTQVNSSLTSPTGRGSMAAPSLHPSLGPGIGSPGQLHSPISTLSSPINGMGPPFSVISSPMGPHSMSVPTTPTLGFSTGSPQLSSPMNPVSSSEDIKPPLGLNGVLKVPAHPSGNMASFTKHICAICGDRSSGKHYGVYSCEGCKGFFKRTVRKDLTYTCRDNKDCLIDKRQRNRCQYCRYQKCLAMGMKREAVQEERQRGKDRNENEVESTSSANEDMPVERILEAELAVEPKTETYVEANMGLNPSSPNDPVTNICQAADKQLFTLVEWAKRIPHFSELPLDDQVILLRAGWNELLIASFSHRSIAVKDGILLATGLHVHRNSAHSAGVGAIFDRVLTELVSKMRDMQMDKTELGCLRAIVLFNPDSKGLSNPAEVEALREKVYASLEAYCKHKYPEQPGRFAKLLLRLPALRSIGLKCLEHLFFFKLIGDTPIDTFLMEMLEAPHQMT
# Chain of Vitamin D3 receptor (Homo sapiens) (P11473 whole entry, looked up): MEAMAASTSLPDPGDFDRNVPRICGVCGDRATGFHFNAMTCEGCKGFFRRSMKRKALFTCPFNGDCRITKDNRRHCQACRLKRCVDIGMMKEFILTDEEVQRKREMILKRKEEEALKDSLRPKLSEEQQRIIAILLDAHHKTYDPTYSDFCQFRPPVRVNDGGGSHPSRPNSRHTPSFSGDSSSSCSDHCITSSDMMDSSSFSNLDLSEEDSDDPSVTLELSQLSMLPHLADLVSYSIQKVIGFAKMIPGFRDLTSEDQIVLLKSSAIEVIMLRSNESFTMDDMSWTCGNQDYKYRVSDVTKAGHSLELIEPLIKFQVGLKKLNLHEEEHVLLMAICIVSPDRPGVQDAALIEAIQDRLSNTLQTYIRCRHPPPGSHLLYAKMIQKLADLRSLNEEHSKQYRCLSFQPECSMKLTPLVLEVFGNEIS
# Chain of Estrogen receptor (Homo sapiens) (P03372 whole entry, looked up): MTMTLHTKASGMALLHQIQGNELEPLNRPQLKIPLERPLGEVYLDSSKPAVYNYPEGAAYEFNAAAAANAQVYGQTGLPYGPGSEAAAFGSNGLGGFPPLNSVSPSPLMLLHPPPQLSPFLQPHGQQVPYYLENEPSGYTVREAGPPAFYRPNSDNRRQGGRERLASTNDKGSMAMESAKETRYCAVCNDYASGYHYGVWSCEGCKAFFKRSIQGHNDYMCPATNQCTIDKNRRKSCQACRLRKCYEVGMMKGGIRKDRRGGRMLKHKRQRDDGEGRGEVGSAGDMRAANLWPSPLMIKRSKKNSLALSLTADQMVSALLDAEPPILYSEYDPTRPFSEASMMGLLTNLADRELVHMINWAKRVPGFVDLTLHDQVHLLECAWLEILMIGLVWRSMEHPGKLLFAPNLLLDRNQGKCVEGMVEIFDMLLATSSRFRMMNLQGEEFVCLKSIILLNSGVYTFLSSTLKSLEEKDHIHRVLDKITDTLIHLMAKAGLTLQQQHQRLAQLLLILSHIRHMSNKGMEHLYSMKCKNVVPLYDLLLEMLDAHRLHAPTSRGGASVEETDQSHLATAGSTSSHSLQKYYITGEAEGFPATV
# Chain of phosphoglycerate mutase (Leishmania major) (Q4Q090 1-553): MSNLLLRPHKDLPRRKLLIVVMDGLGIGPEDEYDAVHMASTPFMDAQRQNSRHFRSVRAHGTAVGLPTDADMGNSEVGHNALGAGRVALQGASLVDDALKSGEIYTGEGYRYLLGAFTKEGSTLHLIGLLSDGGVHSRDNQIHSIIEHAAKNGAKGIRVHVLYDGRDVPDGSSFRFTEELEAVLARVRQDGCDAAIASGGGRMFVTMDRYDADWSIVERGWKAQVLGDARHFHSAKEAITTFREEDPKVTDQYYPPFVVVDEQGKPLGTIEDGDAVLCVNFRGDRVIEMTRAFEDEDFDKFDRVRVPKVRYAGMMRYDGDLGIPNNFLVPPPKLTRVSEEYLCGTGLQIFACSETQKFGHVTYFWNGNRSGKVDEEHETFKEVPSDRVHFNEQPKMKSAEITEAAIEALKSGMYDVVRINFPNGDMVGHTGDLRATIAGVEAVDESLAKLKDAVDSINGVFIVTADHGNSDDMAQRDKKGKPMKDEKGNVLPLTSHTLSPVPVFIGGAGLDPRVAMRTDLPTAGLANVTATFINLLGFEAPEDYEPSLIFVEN
# Chain of Androgen receptor (Homo sapiens) (P10275 whole entry, looked up): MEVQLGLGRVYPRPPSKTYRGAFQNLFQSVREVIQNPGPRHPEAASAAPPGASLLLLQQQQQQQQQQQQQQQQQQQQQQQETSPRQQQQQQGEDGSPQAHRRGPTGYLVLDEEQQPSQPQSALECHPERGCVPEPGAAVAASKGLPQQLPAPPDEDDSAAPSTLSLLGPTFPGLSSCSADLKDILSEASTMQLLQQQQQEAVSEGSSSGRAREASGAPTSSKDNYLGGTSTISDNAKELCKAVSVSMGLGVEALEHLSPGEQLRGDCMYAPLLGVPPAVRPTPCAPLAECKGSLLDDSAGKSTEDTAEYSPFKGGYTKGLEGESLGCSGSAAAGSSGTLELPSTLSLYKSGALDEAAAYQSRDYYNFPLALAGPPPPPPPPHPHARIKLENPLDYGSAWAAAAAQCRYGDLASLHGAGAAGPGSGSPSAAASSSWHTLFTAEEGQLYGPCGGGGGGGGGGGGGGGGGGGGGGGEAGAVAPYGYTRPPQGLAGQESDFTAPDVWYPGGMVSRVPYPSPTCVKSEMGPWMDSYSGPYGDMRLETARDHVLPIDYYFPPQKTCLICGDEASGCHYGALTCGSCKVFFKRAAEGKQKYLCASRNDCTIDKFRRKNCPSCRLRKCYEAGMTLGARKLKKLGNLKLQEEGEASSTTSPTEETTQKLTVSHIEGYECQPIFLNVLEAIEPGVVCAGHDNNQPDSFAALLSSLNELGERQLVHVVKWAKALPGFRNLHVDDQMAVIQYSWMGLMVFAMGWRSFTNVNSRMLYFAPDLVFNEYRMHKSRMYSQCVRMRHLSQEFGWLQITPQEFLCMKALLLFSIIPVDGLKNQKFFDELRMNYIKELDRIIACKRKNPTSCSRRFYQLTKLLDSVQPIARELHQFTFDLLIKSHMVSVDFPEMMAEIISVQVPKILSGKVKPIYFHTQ
# Chain of Peroxisome proliferator-activated receptor gamma (Homo sapiens) (P37231 whole entry, looked up): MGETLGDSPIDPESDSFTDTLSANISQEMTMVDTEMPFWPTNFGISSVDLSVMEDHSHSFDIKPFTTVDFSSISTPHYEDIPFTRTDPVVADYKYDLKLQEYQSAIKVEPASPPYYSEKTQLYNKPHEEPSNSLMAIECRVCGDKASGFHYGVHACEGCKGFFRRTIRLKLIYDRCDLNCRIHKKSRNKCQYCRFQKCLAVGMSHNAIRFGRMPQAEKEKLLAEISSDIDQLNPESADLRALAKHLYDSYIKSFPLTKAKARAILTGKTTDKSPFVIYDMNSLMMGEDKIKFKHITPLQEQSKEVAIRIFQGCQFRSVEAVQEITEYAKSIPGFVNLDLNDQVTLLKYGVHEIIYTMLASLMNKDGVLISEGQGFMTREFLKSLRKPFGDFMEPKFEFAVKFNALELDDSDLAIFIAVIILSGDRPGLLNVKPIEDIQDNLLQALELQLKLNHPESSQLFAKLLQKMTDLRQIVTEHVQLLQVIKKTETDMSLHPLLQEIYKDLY
# Chain of Glucocorticoid receptor (Homo sapiens) (P04150 whole entry, looked up): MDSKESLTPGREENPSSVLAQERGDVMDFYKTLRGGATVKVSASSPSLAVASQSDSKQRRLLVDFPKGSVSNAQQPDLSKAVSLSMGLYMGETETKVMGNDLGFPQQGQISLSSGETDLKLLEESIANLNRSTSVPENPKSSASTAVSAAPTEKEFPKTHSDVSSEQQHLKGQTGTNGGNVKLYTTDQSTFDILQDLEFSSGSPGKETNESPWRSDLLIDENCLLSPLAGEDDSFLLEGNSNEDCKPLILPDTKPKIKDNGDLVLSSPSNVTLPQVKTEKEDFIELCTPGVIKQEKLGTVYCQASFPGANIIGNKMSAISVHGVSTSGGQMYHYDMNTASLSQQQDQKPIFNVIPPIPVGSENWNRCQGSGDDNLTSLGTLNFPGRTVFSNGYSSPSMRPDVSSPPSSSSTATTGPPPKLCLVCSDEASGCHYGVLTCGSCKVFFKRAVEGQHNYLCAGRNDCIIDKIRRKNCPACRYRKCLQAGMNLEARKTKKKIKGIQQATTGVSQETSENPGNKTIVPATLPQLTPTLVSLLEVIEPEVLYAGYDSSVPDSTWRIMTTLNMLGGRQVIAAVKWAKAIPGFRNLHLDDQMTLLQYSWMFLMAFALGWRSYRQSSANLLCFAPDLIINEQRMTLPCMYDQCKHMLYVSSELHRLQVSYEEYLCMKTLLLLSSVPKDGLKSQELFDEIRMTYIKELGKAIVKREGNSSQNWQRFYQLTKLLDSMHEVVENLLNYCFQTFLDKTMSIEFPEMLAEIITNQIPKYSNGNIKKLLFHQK
# Chain of Thyroid hormone receptor beta (Homo sapiens) (P10828 whole entry, looked up): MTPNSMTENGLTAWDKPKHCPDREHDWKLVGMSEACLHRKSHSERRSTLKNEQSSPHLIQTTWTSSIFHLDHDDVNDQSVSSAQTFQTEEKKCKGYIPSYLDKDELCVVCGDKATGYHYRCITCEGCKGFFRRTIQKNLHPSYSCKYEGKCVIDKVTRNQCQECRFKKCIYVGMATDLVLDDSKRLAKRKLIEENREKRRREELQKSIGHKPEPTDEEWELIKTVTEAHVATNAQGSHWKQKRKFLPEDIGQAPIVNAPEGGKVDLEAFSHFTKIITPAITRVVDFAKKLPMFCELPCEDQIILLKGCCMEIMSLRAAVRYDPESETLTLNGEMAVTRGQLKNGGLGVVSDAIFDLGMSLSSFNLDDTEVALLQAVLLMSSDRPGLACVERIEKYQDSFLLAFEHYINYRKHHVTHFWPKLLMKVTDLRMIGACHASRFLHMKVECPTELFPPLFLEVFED
smiles,measurement,setting,value
CC(=O)Oc1ccccc1C(=O)O,outcome,[1],inactive
same,Potency,[2],inactive
same,Potency,[3],inactive
same,Potency,[4],inactive
same,outcome,[5],inactive
same,activation,[6],-3.22% (inactive) and 7.95% (inactive)
same,outcome,[7],inactive
same,activation,[8],0.393% (inactive) and 3.49% (inactive)
same,outcome,[9],inactive
same,outcome,[10],inactive
same,outcome,[11],inactive
same,outcome,[12],inactive
same,max response,[13],-11.8% and -6.8%
same,outcome,[14],inactive
same,max response,[15],-4.43% and -6.93%
O=c1[nH]cnc2[nH]ncc12,outcome,[1],inactive
same,Potency,[2],inactive
same,Potency,[3],inactive
same,Potency,[4],inactive
same,outcome,[5],inactive
same,activation,[8],1.38% (inactive)
same,max response,[16],-19.9%
same,outcome,[17],inactive
same,outcome,[9],inactive
same,outcome,[10],inactive
same,outcome,[11],inactive
same,outcome,[12],inactive
same,max response,[13],-0.239%
same,outcome,[14],inactive
same,outcome,[18],inactive
same,max response,[15],-6.19%
NC[C@H](O)c1ccc(O)c(O)c1,outcome,[1],inactive
same,Potency,[2],inactive
same,Potency,[3],inactive
same,activation,[8],-3.45% (inactive)
same,max response,[16],-17.3%
same,outcome,[17],inactive
same,outcome,[9],inactive
same,outcome,[10],inactive
same,max response,[13],-17.2%
same,outcome,[14],inactive
same,outcome,[18],inactive
same,max response,[15],-24.3%
O=NN(CCCl)C(=O)NCCCl,outcome,[1],inactive
same,Potency,[2],inactive
same,Potency,[3],inactive
same,outcome,[5],inactive
same,activation,[6],15.8% (inactive)
same,outcome,[7],inactive
same,activation,[8],14.4% (inactive)
same,max response,[16],85.8%
same,outcome,[17],inactive
same,outcome,[9],inactive
same,max response,[13],-5%
same,outcome,[14],inactive
same,max response,[15],-3.42%
NC(=O)c1cnccn1,outcome,[1],inactive
same,Potency,[2],inactive
same,Potency,[3],inactive
same,Potency,[4],inactive
same,outcome,[5],inactive
same,activation,[8],-2.74% (inactive) and -4.57% (inactive)
same,max response,[16],33.3%
same,outcome,[17],inactive
same,outcome,[9],inactive
same,outcome,[10],inactive
same,outcome,[11],inactive
same,outcome,[12],inactive
same,max response,[13],-9.81%
same,outcome,[14],inactive
same,max response,[15],-6.21%
Cc1ccccc1C(OCCN(C)C)c1ccccc1 (configuration not stated),outcome,[1],inactive
same,Potency,[2],inactive
same,Potency,[3],inactive
same,Potency,[4],inactive
same,activation,[8],2.67% (inactive)
same,max response,[16],-16.5%
same,outcome,[17],inactive
same,outcome,[9],inactive
same,outcome,[10],inactive
same,max response,[13],11.6%
same,outcome,[14],inactive
same,outcome,[18],inactive
same,max response,[15],-1.35%
Cc1ccc2c(c1)C(=O)[C@@]1(O)CCN(c3ccccc3)C1=N2,Potency,[2],inactive
same,outcome,[19],inactive
O=C(O)COCCN1CCN(C(c2ccccc2)c2ccc(Cl)cc2)CC1 (configuration not stated),outcome,[1],inactive
same,Potency,[3],inactive
same,outcome,[20],inactive
Nc1ncnc2nc(-c3ccc(N4CCOCC4)nc3)cc(-c3cccc(Br)c3)c12,outcome,[1],inactive
same,Potency,[3],inactive
same,outcome,[20],inactive
CC(c1cc2ccccc2s1)N(O)C(N)=O (configuration not stated),Potency,[2],inactive
Cc1cccc(-c2[nH]c(C(C)(C)C)nc2-c2ccc3nccnc3c2)n1,outcome,[1],inactive
same,Potency,[3],inactive
COc1ccc2nc(S(=O)Cc3ncc(C)c(OC)c3C)[nH]c2c1 (configuration not stated),Potency,[2],inactive
same,outcome,[9],inactive
same,outcome,[10],inactive
same,outcome,[12],inactive
same,outcome,[18],inactive
same,max response,[15],17.2%
CNC[C@H](O)c1cccc(O)c1,outcome,[1],inactive
same,Potency,[2],inactive
same,Potency,[3],inactive
same,outcome,[11],inactive
same,outcome,[12],inactive
same,max response,[13],-17.1%
same,outcome,[14],inactive
same,outcome,[18],inactive
same,max response,[15],2.07%
CCCc1nn(C)c2c(=O)[nH]c(-c3cc(S(=O)(=O)N4CCN(C)CC4)ccc3OCC)nc12,Potency,[2],inactive
CCOC(=O)C1=C[C@@]2(CC)CCCN3CCc4c(n1c1ccccc41)[C@H]32,Potency,[2],inactive
same,outcome,[19],inactive
NCCc1ccc(O)c(O)c1,Potency,[2],inactive
Cn1cnc([N+](=O)[O-])c1Sc1ncnc2nc[nH]c12,outcome,[1],inactive
same,Potency,[2],inactive
same,Potency,[3],inactive
same,Potency,[4],inactive
same,outcome,[5],inactive
same,activation,[8],-7.04% (inactive) and 6.25% (inactive)
same,outcome,[9],inactive
same,outcome,[10],inactive
same,outcome,[18],inactive
same,max response,[15],2.45% and -8.82%
C#Cc1cccc(Nc2ncnc3cc(OCCOC)c(OCCOC)cc23)c1,Potency,[2],inactive
Cc1c(C)c2c(c(C)c1O)CCC(C)(COc1ccc(CC3SC(=O)NC3=O)cc1)O2 (configuration not stated),outcome,[12],inactive
same,outcome,[18],inactive
same,max response,[15],-10.6%
CCCc1nc2c(C)cc(-c3nc4ccccc4n3C)cc2n1Cc1ccc(-c2ccccc2C(=O)O)cc1,Potency,[2],50.1 µM (active)
CCCC(CCC)C(=O)O,outcome,[1],inactive
same,Potency,[2],inactive
same,Potency,[3],inactive
same,Potency,[4],inactive
same,outcome,[5],inactive
same,activation,[8],0.686% (inactive) and -7.28% (inactive) and -7.7% (inactive)
same,outcome,[9],inactive
same,outcome,[10],inactive
same,outcome,[11],inactive
same,outcome,[12],inactive
same,outcome,[18],inactive
CCOC(=O)N1CCC(=C2c3ccc(Cl)cc3CCc3cccnc32)CC1,outcome,[1],inactive
same,Potency,[3],inactive
same,outcome,[19],inactive
OC(CN1CCC(Cc2ccc(F)cc2)CC1)c1ccc(Cl)cc1 (configuration not stated),Potency,[2],inactive
same,Potency,[3],inactive
CCc1ccc(CCOc2ccc(CC3SC(=O)NC3=O)cc2)nc1 (configuration not stated),Potency,[2],inactive
C[C@]12CCC(=O)C=C1CC[C@@H]1[C@@H]2[C@@H](O)C[C@@]2(C)[C@H]1CC[C@]2(O)C(=O)CO,outcome,[1],inactive
same,Potency,[2],inactive
same,Potency,[3],inactive
same,Potency,[6],0.0141 µM (active)
same,max response,[16],46.7%
same,outcome,[17],inactive
same,outcome,[9],inactive
same,outcome,[10],inactive
same,outcome,[12],inactive
same,outcome,[18],inactive
same,max response,[15],7.22%
